Reference: PubChem BioAssay
Calls of active or inactive are those of the source. Unless noted, how the calls were made is not given here.

Legend:
[1] = system: Wnt5a (protein binding on small-molecule microarray); assay: Wnt5a binders on small-molecule microarray, primary screen, biophysical, 635/667 nm fluorescence (AID 1142); conditions: 635 nm fluorescence, higher = more signal;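 further: fluorescence read at 667 nm with signal to noise per printed feature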
[2] = cell viability in Huh7 cells, primary screen, cytotoxicity control for HCV replication inhibitor project, CellTiter-Glo luminescence, basal, 48 h (AID 1143); conditions: Huh7 HCV replicon, higher = more signal, called active from +8 up or from −8 down;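 further: Huh7 hepatoma cells carrying a hepatitis C replication reporter with no stimulus; test concentration not given here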
[3] = P. aeruginosa biofilm formation inhibitors, primary screen, PAO1 strain, BacTiter-Glo luminescence, LB-PBS (AID 1144); conditions: 12 h, higher = more signal
[4] = CREB reporter modulators without forskolin, primary screen, cell-based, PC12, CRE-LacZ reporter, unstimulated (AID 1145); conditions: no forskolin, luminescence, 4.5 h, higher = more signal, called active from +8 up or from −8 down
[5] = CREB reporter modulators under forskolin, primary screen, cell-based, PC12, CRE-LacZ reporter, forskolin-stimulated (AID 1146); conditions: luminescence, 4.5 h, higher = more signal, called active from +8 up or from −8 down;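 further: PC12 cells with 6xCRE LacZ reporter stimulated by forskolin 10 µM; beta-galactosidase reporter signal reflecting CREB driven transcription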
[6] = target: Streptavidin (Streptomyces avidinii) (UniProt P22629); assay: streptavidin binders on small-molecule microarray, primary screen, artefact control for SMM compound annotation, biophysical, 635/667 nm fluorescence (AID 1147); conditions: streptavidin binding, higher = more signal;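 further: signal reflects streptavidin binding to arrayed compounds as a control protein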
[7] = small-molecule binders of probe aInhba, primary screen, biochemical, small-molecule microarray, 635/667 nm fluorescence (AID 1148); conditions: higher = more signal;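 further: score merges 667nm spot fluorescence with signal-to-noise for antibody binding to printed compounds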
[8] = target: Torsin-1A (Homo sapiens) (UniProt O14656); assay: torsin A binders from cell lysate, primary screen, small-molecule microarray, wild-type, 635/667 nm (AID 1149); conditions: COS7 hTOR1A-WT lysate, 635 nm fluorescence, higher = more signal
[9] = target: Torsin-1A (Homo sapiens) (UniProt O14656); assay: small-molecule binders of mutant TOR1A in lysate, primary screen, cell lysate, small-molecule microarray, COS7 lysate, 635/667 nm fluorescence (AID 1150); conditions: COS7 hTOR1A mutant lysate, 635 nm fluorescence, higher = more signal;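 further: score pools 667 nm emission and signal to noise measuring lysate protein binding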
[10] = system: Sonic hedgehog protein (Shh); assay: small-molecule binders of Shh protein, primary screen, biochemical, small-molecule microarray, 635/667 nm fluorescence (AID 1151); conditions: small-molecule microarray binding, 635 nm fluorescence; higher = more signal;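 further: Shh protein binding to compounds spotted on small-molecule microarray slides; score combines spot fluorescence intensity with signal-to-noise across triplicate slides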
[11] = E. coli DRC41 culture turbidity changes, primary screen, E. coli filamentation inducer project, strain DRC41, OD650, 48 h (AID 1152);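 further: E. coli MC1000 strain DRC41 lacking acrAB efflux pump and sulA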; conditions: E. coli DRC41 (acrAB sulA), higher = more signal, called active from +8 up or from −8 down
[12] = small-molecule binders of probe aLefty1, primary screen, biochemical, small-molecule microarray, 635/667 nm fluorescence (AID 1153); conditions: higher = more signal;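 further: score merges spot fluorescence with signal-to-noise ratio from the scanned slide images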
[13] = PSAC antagonists in infected red cells, primary screen, cell-based, P. falciparum Indochina, OD700, 1 h (AID 1154); conditions: P. falciparum Indochina infected RBC osmotic lysis, higher = more signal, called active from +8 up or from −8 down
[14] = PSAC antagonists in infected red cells, primary screen, cell-based, P. falciparum Indochina, OD700, 2 h (AID 1155);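 further: lysis reports solute entry through the parasite surface anion channel PSAC; channel blockers reduce lysis of infected cells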; conditions: P. falciparum Indochina infected erythrocytes, osmotic lysis OD700; higher = more signal, called active from +8 up or from −8 down
[15] = osmotic lysis modulators in infected erythrocytes, primary screen, PSAC antagonist project, cell-based, P. falciparum Indochina, OD700, 3 h (AID 1156); conditions: higher = more signal, called active from +8 up or from −8 down
[16] = PSAC antagonists in infected red cells, primary screen, cell-based, P. falciparum Indochina, OD700, 18 h (AID 1157); conditions: P. falciparum Indochina infected erythrocytes, osmotic lysis OD700, 18 h; higher = more signal, called active from +8 up or from −8 down
[17] = modulators of S6 phosphorylation in cells, primary screen, cell-based, A549, cytoblot, luminescence, serum-stimulated (AID 1158); conditions: A549 phospho-S6 cytoblot, 5 h, higher = more signal;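 further: serum-stimulated A549 lung adenocarcinoma cells; signal is phosphorylated S6 detected by cytoblot immunostaining with HRP secondary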
[18] = target: NADPH oxidase 2 (Homo sapiens) (UniProt P04839); assay: NOX2-dependent H2O2 signal modulators, primary screen, NOX inhibitor project, cell-based, HEK293-NOX2, PMA-stimulated, Amplex Red fluorescence (AID 1159); conditions: 45 min, higher = more signal, called active from +8 up or from −8 down; further: test concentration not given here
[19] = target: NADPH oxidase 4 (Homo sapiens) (UniProt Q9NPH5); assay: NOX4-dependent H2O2 signal modulators, primary screen, NOX inhibitor project, cell-based, HEK293-NOX4, tetracycline-induced, Amplex Red fluorescence (AID 1160); conditions: 45 min, higher = more signal, called active from +8 up or from −8 down
[20] = target: NADPH oxidase 5 (Homo sapiens) (UniProt Q96PH1); assay: NOX5-dependent H2O2 signal modulators, primary screen, NOX inhibitor project, cell-based, HEK293-NOX5, Amplex Red fluorescence (AID 1161); conditions: HEK293-NOX5, ionomycin, 45 min, higher = more signal
NADPH oxidase 5 (Homo sapiens), sequence (Q96PH1 whole entry, looked up): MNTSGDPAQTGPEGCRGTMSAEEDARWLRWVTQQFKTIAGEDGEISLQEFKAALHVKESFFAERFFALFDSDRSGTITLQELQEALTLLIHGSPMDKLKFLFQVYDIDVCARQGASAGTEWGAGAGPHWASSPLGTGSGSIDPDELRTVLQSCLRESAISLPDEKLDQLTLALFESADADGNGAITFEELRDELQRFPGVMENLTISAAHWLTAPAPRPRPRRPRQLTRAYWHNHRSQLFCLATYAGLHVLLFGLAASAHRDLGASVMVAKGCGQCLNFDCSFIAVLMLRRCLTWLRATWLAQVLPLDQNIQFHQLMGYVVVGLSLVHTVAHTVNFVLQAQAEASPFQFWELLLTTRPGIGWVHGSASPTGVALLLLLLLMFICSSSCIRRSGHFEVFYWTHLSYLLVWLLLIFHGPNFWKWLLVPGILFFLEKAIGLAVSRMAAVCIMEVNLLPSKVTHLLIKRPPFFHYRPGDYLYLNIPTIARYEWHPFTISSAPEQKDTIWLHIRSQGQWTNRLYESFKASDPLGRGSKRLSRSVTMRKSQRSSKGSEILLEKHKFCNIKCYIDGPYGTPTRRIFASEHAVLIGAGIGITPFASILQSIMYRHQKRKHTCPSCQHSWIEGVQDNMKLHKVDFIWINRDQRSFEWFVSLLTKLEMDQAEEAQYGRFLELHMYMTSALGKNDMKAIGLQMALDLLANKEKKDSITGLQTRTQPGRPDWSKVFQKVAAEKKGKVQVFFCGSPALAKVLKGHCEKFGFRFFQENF

Streptavidin (Streptomyces avidinii), sequence (P22629 whole entry, looked up): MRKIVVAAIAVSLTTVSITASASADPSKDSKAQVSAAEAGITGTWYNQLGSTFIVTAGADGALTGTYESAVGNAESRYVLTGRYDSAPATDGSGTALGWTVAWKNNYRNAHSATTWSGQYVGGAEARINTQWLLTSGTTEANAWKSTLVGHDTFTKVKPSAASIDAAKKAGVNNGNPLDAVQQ
NADPH oxidase 2 (Homo sapiens), sequence (P04839 whole entry, looked up): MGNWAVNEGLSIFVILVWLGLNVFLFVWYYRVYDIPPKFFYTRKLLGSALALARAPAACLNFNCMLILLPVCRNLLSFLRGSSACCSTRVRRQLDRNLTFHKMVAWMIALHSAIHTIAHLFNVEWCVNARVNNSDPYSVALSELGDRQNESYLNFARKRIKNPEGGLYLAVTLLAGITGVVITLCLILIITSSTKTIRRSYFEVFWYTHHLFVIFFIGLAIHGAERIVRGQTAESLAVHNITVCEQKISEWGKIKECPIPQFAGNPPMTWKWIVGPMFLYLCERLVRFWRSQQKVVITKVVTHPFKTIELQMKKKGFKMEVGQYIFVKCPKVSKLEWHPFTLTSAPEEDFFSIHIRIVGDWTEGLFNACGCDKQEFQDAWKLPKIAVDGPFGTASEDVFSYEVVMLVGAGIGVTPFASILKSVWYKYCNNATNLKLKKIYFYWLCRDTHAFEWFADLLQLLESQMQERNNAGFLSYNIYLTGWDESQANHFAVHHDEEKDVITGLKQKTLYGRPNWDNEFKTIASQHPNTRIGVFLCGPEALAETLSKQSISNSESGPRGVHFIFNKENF
Torsin-1A (Homo sapiens), sequence (O14656 whole entry, looked up): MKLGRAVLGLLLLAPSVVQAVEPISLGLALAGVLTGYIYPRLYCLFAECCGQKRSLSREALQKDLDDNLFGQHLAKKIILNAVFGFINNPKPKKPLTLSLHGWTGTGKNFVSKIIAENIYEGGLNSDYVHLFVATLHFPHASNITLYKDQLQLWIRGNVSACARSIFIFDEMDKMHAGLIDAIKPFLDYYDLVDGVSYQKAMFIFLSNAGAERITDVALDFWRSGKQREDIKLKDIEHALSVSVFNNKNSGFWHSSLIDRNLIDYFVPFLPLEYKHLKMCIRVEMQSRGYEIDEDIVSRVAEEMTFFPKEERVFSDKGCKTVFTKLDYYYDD
NADPH oxidase 4 (Homo sapiens), sequence (Q9NPH5 whole entry, looked up): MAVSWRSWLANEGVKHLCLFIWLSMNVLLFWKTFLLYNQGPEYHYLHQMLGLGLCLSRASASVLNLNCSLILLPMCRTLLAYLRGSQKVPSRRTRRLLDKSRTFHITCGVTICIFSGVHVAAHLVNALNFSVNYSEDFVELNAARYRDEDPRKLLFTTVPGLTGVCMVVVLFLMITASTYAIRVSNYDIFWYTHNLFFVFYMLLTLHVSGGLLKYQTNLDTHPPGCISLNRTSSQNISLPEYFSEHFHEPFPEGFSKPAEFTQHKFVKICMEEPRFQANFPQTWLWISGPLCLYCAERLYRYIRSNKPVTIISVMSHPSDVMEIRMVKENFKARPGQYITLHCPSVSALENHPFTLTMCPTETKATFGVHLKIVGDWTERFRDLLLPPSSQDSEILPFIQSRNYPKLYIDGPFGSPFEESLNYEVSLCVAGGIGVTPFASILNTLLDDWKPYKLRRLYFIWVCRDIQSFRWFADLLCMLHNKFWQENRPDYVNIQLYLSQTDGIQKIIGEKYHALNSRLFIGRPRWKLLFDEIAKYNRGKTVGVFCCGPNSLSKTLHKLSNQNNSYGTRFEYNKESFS

| SMILES | composite z-score [1] | z-score [2] | z-score [3] | z-score [4] | z-score [5] | composite z-score [6] | composite z-score [7] | composite z-score [8] | composite z-score [9] | composite z-score [10] | z-score [11] | composite z-score [12] | z-score [13] | z-score [14] | z-score [15] | z-score [16] | z-score [17] | z-score [18] | z-score [19] | z-score [20] |
| --- | --- | --- | --- | --- | --- | --- | --- | --- | --- | --- | --- | --- | --- | --- | --- | --- | --- | --- | --- | --- |
| COc1ccc(C(=O)Nc2ccc3c(c2)[C@]2(O[C@@H](CCO)[C@H]([Si](C)(C)c4ccc(OC)cc4)[C@H]2C)C(=O)N3Cc2ccccc2)cc1 | 0.476 | -8.09 (active) | -1.18 (inactive) | 1.82 (inactive) | -0.606 (inactive) | 0.328 | -0.0209 | 0.816 | 0.671 | 1.83 | 0.257 (inactive) | -0.147 | 4.99 (inactive) | 1.42 (inactive) | 2.07 (inactive) | -0.237 (inactive) | 0.776 | -5.81 (inactive) | -1.21 (inactive) | 0.304 |
| [N-]=[N+]=Nc1ccccc1[C@H]1OC(c2ccc(OCCCO)cc2)=N[C@@]1(Cc1ccccc1)C(=O)NCc1ccccc1 | 0.821 | -5.4 (inactive) | -0.638 (inactive) | -0.16 (inactive) | -1.26 (inactive) | 0.501 | 0.0301 | 0.104 | 0.383 | -0.272 | 1.74 (inactive) | 0.512 | 33.5 (active) | 26.9 (active) | 1.22 (inactive) | 2.33 (inactive) | 2.03 | -2.35 (inactive) | -0.275 (inactive) | -1.3 |
| CC(C)N1C(=O)c2ccccc2[C@](C)(C(=O)O)[C@@H]1c1ccc(CO)cc1 | -0.654 | -0.328 (inactive) | 0.00934 (inactive) | -0.206 (inactive) | 0.552 (inactive) | -0.603 | -0.148 | -1.03 | -0.792 | -1.02 | -0.308 (inactive) | 0.0451 | 0.268 (inactive) | -0.103 (inactive) | 0.209 (inactive) | 0.352 (inactive) | 0.256 | 0.229 (inactive) | -0.166 (inactive) | -1.27 |
| COCCCNC(=O)[C@]1(Cc2ccccc2CN=[N+]=[N-])N=C(c2ccc(OCCCO)cc2)O[C@@H]1c1ccccc1CN=[N+]=[N-] | 0.471 | -4.04 (inactive) | 1.06 (inactive) | 0.969 (inactive) | -1.02 (inactive) | 1.23 | 0.648 | 0.883 | 0.721 | -0.256 | -0.279 (inactive) | 0.861 | 28.8 (active) | 21.5 (active) | 1.72 (inactive) | 2.09 (inactive) | 0.953 | -0.983 (inactive) | -0.00869 (inactive) | -0.84 |
| COCCOC(=O)N1C(=O)[C@@]2(c3cc(C#Cc4ccc(OC)cc4)ccc31)[C@H](C(=O)N1CCc3cc(OC)c(OC)cc3C1)[C@H]1C(=O)O[C@H](c3ccccc3)[C@H](c3ccccc3)N1[C@@H]2c1ccc(OCCO)cc1 | 0.4 | -0.831 (inactive) | -0.959 (inactive) | -1.27 (inactive) | -0.194 (inactive) | 0.364 | 0.124 | 0.666 | 0.528 | 1.69 | 0.59 (inactive) | 0.0391 | 6.15 (inactive) | 2.99 (inactive) | 1.69 (inactive) | 1.42 (inactive) | 0.228 | -0.306 (inactive) | -1.58 (inactive) | -0.623 |
| Cc1ccc(S[C@]2(C(=O)O)CC(=O)N(C3CCCCC3)[C@@H]2c2ccc(CO)cc2)cc1 | 0.219 | -0.0359 (inactive) | -0.78 (inactive) | -0.116 (inactive) | -0.337 (inactive) | 1.28 | 0.112 | -0.284 | -0.249 | -0.265 | 0.858 (inactive) | -0.672 | 2.06 (inactive) | 0.0744 (inactive) | 0.854 (inactive) | 0.0854 (inactive) | -0.158 | 1.09 (inactive) | 0.585 (inactive) | 0.763 |
| COC(=O)[C@]1(Cc2ccccc2N=[N+]=[N-])N=C(c2ccc(OCCCO)cc2)O[C@@H]1c1ccccc1 | 0.0416 | -5.29 (inactive) | -0.566 (inactive) | 2.59 (inactive) | 15.8 (active) | -0.189 | 0.125 | -0.53 | -0.23 | -0.148 | 0.738 (inactive) | -0.111 | 28.2 (active) | 27.2 (active) | 1.06 (inactive) | 7.41 (inactive) | 0.777 | -1.49 (inactive) | -0.013 (inactive) | -1.12 |
| O=C1NC(=O)C2C1C=CC(C(O)c1ccc(-c3ccccc3)s1)N2Nc1ccccn1 (stereo not given) | 0.368 | 0.429 (inactive) | -0.505 (inactive) | -0.329 (inactive) | 0.0978 (inactive) | 0.45 | -0.0662 | 0.351 | 0.898 | -0.0564 | -0.513 (inactive) | 0.114 | 2.41 (inactive) | 1.14 (inactive) | 0.216 (inactive) | 1.02 (inactive) | -0.697 | -1.09 (inactive) | -2.3 (inactive) | -1.44 |
